Hit rate of the full screen: of about 13,000 compounds, about 3,200 (25%) showed an effect of 50% or more. The list shows a part of the results.
Each compound was assayed on P. falciparum stage V gametocytes. Conditions: 48 h, 5 µM; inhibitor.
Parameters: BacTiter-Glo ATP luminescence viability of purified stage V gametocytes in 384-well plates, per cent inhibition versus DMSO

Row | SMILES | % Inhibition [%]
1 | Cc1ccc(Oc2ccccc2NC(=O)CCc2nc3ccccc3c(=O)[nH]2)cc1 [TCMDC-125459] | 59.46
2 | CCCC1N=C(N)N=C(N)N1c1cccc(C(F)(F)F)c1 (stereo not drawn) [TCMDC-131298] | -25.37
3 | N=C(N)CCN(Cc1ccc(Cl)cc1)c1ccc(Cl)cc1 [TCMDC-131840] | 54.29
4 | O=C(NCCCCN1CCCC2c3cccc(O)c3CCC21)c1ccc(-c2ccccc2)cc1 (stereo not drawn) [TCMDC-139080] | 37.51
5 | Nc1nc(N)c2c(ccc3c2ccn3Cc2ccc(OCc3ccccc3)cc2)n1 [TCMDC-137336] | 29.32
6 | O=C(CNC1=NCCN1)Nc1ccc(NC(=O)Nc2ccc(NC(=O)CNC3=NCCN3)cc2)cc1 [TCMDC-137202] | 4.446
7 | Cc1ccc2c(c1)c(C1CCN(C(=O)c3ccc([N+](=O)[O-])o3)CC1)cn2C [TCMDC-124787] | 93.47
8 | CCCc1c(C(=O)NC2CCC(CN3CCC(c4c[nH]c5ccccc45)CC3)CC2)cnn1-c1c(Cl)cc(Cl)cc1Cl (stereo not drawn) [TCMDC-140423] | 74.19
9 | CC(C)NCc1ccc(-c2cccc(NC(=O)c3ccc(Cl)cc3)c2)cc1 [TCMDC-132629] | -59.93
10 | CN1CCCC(CN2CCN(Cc3ccc(-c4ccc(-c5nc6ccc(F)cc6[nH]5)s4)cc3)CC2)C1 (stereo not drawn) [TCMDC-133892] | 66.7
11 | O=C(CCC1CCCC1)N(Cc1ccc(-c2ccc(CNCCc3ccccn3)cc2)cc1)CC1CCCCN1 (stereo not drawn) [TCMDC-141445] | 104.1
12 | CCO[C@H]1CN[C@H](C#Cc2cc3c(Nc4ccc(OCc5cccc(F)c5)c(Cl)c4)ncnc3s2)C1 [TCMDC-135170] | 22.02
13 | O=C(Nc1ccc(N2CCN(Cc3cccc(F)c3)CC2)cc1)c1cccs1 [TCMDC-134999] | -0.3438
14 | Cc1ccccc1C(=O)Nc1cccc(-c2nc3ncccn3c2C)c1 [TCMDC-125138] | 25.46
15 | C(=NNc1ccnc2ccccc12)c1ccncc1 [TCMDC-142016] | -6.172
16 | Cc1cc2nc(-c3ccc(C(=O)NCCCc4ccccc4)cc3)[nH]c2cc1C [TCMDC-140429] | -39.85
17 | c1ccc(-c2ccc3c(Nc4ccc5[nH]ccc5c4)ccnc3c2)nc1 [TCMDC-138200] | 22.33
18 | COCCNCc1cccc(-c2ccc(CNC3CCN(Cc4ccccc4)CC3)cc2)c1 [TCMDC-140489] | 85.27
19 | CC1(C)CNCc2cc(NC(=O)/C=C/c3ccc(Cl)cc3)ccc21 [TCMDC-141909] | 92.59
20 | CC1(C)S(=O)(=O)CC(O)CS1(=O)=O [TCMDC-131669] | 10.31
21 | CC(C)N1CCN(c2ccc(OCCCCN3CCN(c4cccc(Cl)c4Cl)CC3)cc2Cl)CC1 [TCMDC-136639] | -87.47
22 | C=CCn1ccc2c3c(N)nc(N)nc3ccc21 [TCMDC-137995] | 79.96
23 | CN(/N=C/c1ccc(Cl)cc1)c1nc(NCCc2ccc(O)cc2)nc(N2CCNCC2)n1 [TCMDC-138544] | 44.17

Row | SMILES | % Inhibition [%]
24 | Cc1ccc(C2(CN3CCC(NC(=O)c4ccn[nH]4)CC3)CCCCC2)cc1 [TCMDC-124839] | 64.93
25 | O=S(=O)(NCCN1CCCC1)c1ccc(-c2ccc(CNCc3ccc(F)cc3)cc2)cc1 [TCMDC-132280] | 62.82
26 | CCCCOC(=O)c1ccc(Nc2cc(C)nc3ccc(OC)cc23)cc1 [TCMDC-124192] | 8.663
27 | COc1ccc(CNC2CCN(C)CC2)cc1-c1ccc(S(=O)(=O)NCCc2ccccn2)c(C)c1 [TCMDC-132271] | 72.47
28 | CCCOc1ccc(C=C(CC(=O)O)c2nc3ccccc3s2)cc1OCC [TCMDC-125020] | 4.95
29 | N=C(N=C(NCCCCCCNC(=NC(=N)Nc1ccc(Cl)cc1)N1CCCCC1)N1CCCCC1)Nc1ccc(Cl)cc1 [TCMDC-131811] | 119.8
30 | CCN(CC)/C(=N/C(=N)Nc1ccc(C)cc1)NCCCCCCN/C(=N\C(=N)Nc1ccc(C)cc1)N(CC)CC [TCMDC-131810] | 116.5
31 | O=C(O)c1ccc2c(c1)N(C(=O)CNCc1ccc(F)cc1)CC(=O)N2CCCc1ccccc1 [TCMDC-140379] | -9.998
32 | CCOC(=O)c1cn(CC)c2cc(N3CCCCCC3)c(F)cc2c1=O [TCMDC-124160] | 58.45
33 | CC(C)CNC(=O)CN1C(=O)C(c2ccccc2)(c2ccccc2)N=C1N [TCMDC-137006] | -9.905
34 | c1cc(-c2cc3ccc(C4=NCCN4)cc3[nH]2)ccc1C1=NCCN1 [TCMDC-137748] | 20.42
35 | Cc1c(C(=O)Nc2cc(Sc3ccc(F)cc3)cc([N+](=O)[O-])c2)sc2ncn(Cc3ccccc3F)c(=O)c12 [TCMDC-125703] | 1.963
36 | CCN(CC)CCN1C(=O)c2oc3ccc(F)cc3c(=O)c2C1c1cccc(Cl)c1 (stereo not drawn) [TCMDC-124911] | 13.72
37 | COc1ccc2ncc(OC)c(CCN3CC[C@@H](NCc4ccc5c(n4)NC(=O)CS5)[C@H](O)C3)c2n1 [TCMDC-134668] | 10.18
38 | COc1ccc(C#Cc2ccc(-c3c(C)[nH]c(C)c(Cl)c3=O)cc2)cc1 [TCMDC-135655] | 67.24
39 | CC(C)(C)c1nn(-c2ccccc2)c2[nH]c(=O)c(CNCc3ccccc3)cc12 [TCMDC-123911] | -3.272
40 | Cc1c(-c2cccc(C(C)(C)NC3CCN(Cc4ccccc4)CC3)c2)cnc(N)c1C [TCMDC-138300] | 70.88
41 | COc1ccc(Cn2ncc3c4c(N)nc(N)nc4ccc32)cc1OC [TCMDC-131934] | 49.54
42 | CCNc1cc(C(=O)N[C@@H](Cc2ccccc2)[C@H](O)CNCc2cc(OC)cc(OC)c2)cc(N2CCCC2=O)c1 [TCMDC-134572] | -8.682
43 | COc1ccc(CC(=O)Nc2ccc(-c3cccc(-c4nc5c(C)cccc5[nH]4)c3)cc2)cc1O [TCMDC-132145] | -7.504
44 | O=c1cc(NCCCNC2CCOc3c(Cl)cc(Cl)cc32)[nH]c2ccccc12 (stereo not drawn) [TCMDC-139477] | 33.79
45 | CCOc1ccc(C(=O)Nc2cc(Br)c3c(c2)CNCC3)cc1Br [TCMDC-139729] | 61.1
46 | O=c1[nH]c2c(cc1CNC1CCCCC1)c(-c1ccc(F)cc1)nn2-c1ccccc1 [TCMDC-125352] | 14.87

Row | SMILES | % Inhibition [%]
47 | CN(C)CCNCc1cccc(-c2ccc3c(Nc4ccc(Oc5ccccn5)cc4)ccnc3c2)c1 [TCMDC-138493] | 98.43
48 | c1cc(CNCC2CCCO2)cc(-c2cccc(-c3nc4ccccc4[nH]3)c2)c1 (stereo not drawn) [TCMDC-133090] | 0.6072
49 | CC(=O)Nc1cccc(NC(=O)CSc2ccc(-c3nc4ccccc4[nH]3)cn2)c1 [TCMDC-123529] | 49.75
50 | CC(C)CN(c1nc(C(=O)NNC(=O)[C@H](CC2CC2)NC(=O)c2cc3cc(OCCN(C)C)ccc3o2)cs1)C1CC1 [TCMDC-139231] | -13.37
51 | CCn1c(-c2nonc2N)nc2c(-c3cccc(NC(=O)Nc4ccc5c(c4)CCC5)c3)ncc(OCCCN)c21 [TCMDC-136191] | 95.55
52 | Oc1ccc(CCNCCCCCCNCCCc2ccc(Cl)cc2)cc1O [TCMDC-131264] | 107.9
53 | COc1ccc(CCCCN2C(=O)C(c3ccccc3)(c3ccccc3)N=C2N)cc1 [TCMDC-136522] | -62.46
54 | Nc1ncnc2c1ncn2C(CO)Cc1ccc(O)cc1 (stereo not drawn) [TCMDC-137893] | -20.6
55 | O=C(Nc1ccc(-c2cccc(CN3CCC(O)CC3)c2)cc1)c1cccc(Cl)c1 [TCMDC-132665] | -3.105
56 | Cn1cncc1C(=O)Nc1cccc(-c2ccc(-c3nc4ccccc4[nH]3)cc2)c1 [TCMDC-137060] | 87.09
57 | COc1ccc2ncc(F)c(CCN3CC[C@@H](CNCc4ccc5c(c4C)OCCO5)C3)c2n1 [TCMDC-136057] | 40.7
58 | CC(=O)Nc1ncc(C(=O)Nc2cccc(-c3ccc(-c4nc5ccccc5[nH]4)cc3)c2)s1 [TCMDC-136917] | 7.51
59 | CCc1nc2nc(C)cc(Nc3ccc4c(c3)OCCO4)n2n1 [TCMDC-125299] | -0.3909
60 | COc1ccc(CNCc2cccc(-c3ccc(-c4nc5ccc(C(F)(F)F)cc5[nH]4)cc3)c2)cc1 [TCMDC-132723] | -32.29
61 | CC(C)CCn1c(Sc2ccc(C#N)c([N+](=O)[O-])c2)nnc1-c1ccccc1Cl [TCMDC-135615] | 17.65
62 | N#Cc1ccc(OCCN(Cc2ccccc2C(F)(F)F)c2ccc(C#N)c(C(F)(F)F)c2)cc1 [TCMDC-132799] | 28.83
63 | COc1cc(C(=O)NCCCN2CCN(c3cccc(Cl)c3)CC2)ccc1-c1cc2cc(Cl)c(Cl)cc2[nH]1 [TCMDC-139622] | 6.24
64 | CC(C)N1CCCN(C(=O)C2CCN(c3ccc(C(=O)N4CCCC4)cn3)CC2)CC1 [TCMDC-135636] | 39.57
65 | O=C(/C=C/c1ccc(Cl)c(Cl)c1)NCCCCCN1CCCN(C(=O)Nc2cccc(C(F)(F)F)c2)CC1 [TCMDC-135758] | 79.21
66 | CCCCCC(C)(C)NC[C@@H](O)[C@H](Cc1ccccc1)NC(=O)c1cc(NCC)cc(N2CCCC2=O)c1 [TCMDC-138912] | 10.89
67 | CCNc1cc(C(=O)N[C@@H](Cc2cc(F)cc(F)c2)[C@H](O)CNCc2cccc(C(F)(F)F)c2)cc(N2CCCCS2(=O)=O)c1 [TCMDC-134678] | -1.763
68 | O=S(=O)(Nc1cc2c(cc1OCc1ccccc1)CCN(C1CCC1)CC2)c1ccc(-c2ccc(Cl)cc2)cc1 [TCMDC-136027] | -11.35
69 | O=C(Nc1ccc2nc3n(c(=O)c2c1)CCCCC3)C(=O)N1CCN(c2ccc(F)cc2)CC1 [TCMDC-125293] | -18.55

Source: publication PMC4552634, “A New Set of Chemical Starting Points with Plasmodium falciparum Transmission-Blocking Potential for Antimalarial Drug Discovery” (PLoS ONE, 2015)
